Results as given in paper PMC12529666, “Dysregulation of AGO2-miRNA dynamics underlies the AGO2-associated Lessel–Kreienkamp syndrome”.

How the values were obtained:
Assay in all cases: RNA Bind-n-Seq (nitrocellulose filter binding and sequencing); miR-122 guide loaded in AGO2; 60 min incubation; 30 mM Tris pH 8.0, 100 mM potassium acetate, 2 mM magnesium acetate, 0.5 mM TCEP, 0.005% NP-40, 0.01 mg/ml yeast tRNA; 3 nM AGO2-miR-122, 100 nM RNA library; 60; high values mean tight binding
Settings in all cases: protein: recombinant; tags: His6 (N-terminal, pFastBac HTA)
AGO2 L192P = AGO2 L192P (Homo sapiens, UniProt Q9UKV8 1-859, L192P;S387D;S824A;S828D;S831D;S834A)
How it was run: (§1)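 His-tagged AGO2 was expressed in Sf9 insect cells by baculovirus, loaded with a synthetic guide RNA, and purified by Ni-NTA and a biotinylated capture oligo. Bound RNA was extracted, reverse-transcribed, barcode-amplified and Illumina-sequenced. Fold enrichment is each sequence's read fraction divided by its input-library read fraction.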

AGO2 A367P = AGO2 A367P (Homo sapiens, UniProt Q9UKV8 1-859, A367P;S387D;S824A;S828D;S831D;S834A)
How it was run: as §1

AGO2 T357M = AGO2 T357M (Homo sapiens, UniProt Q9UKV8 1-859, T357M;S387D;S824A;S828D;S831D;S834A)
How it was run: as §1

AGO2 F182del = AGO2 F182del (Homo sapiens, UniProt Q9UKV8 1-859, S387D;S824A;S828D;S831D;S834A;del182-182)
How it was run: as §1

Sequence of AGO2 T357M (Q9UKV8 whole entry T357M/S387D/S824A/S828D/S831D/S834A): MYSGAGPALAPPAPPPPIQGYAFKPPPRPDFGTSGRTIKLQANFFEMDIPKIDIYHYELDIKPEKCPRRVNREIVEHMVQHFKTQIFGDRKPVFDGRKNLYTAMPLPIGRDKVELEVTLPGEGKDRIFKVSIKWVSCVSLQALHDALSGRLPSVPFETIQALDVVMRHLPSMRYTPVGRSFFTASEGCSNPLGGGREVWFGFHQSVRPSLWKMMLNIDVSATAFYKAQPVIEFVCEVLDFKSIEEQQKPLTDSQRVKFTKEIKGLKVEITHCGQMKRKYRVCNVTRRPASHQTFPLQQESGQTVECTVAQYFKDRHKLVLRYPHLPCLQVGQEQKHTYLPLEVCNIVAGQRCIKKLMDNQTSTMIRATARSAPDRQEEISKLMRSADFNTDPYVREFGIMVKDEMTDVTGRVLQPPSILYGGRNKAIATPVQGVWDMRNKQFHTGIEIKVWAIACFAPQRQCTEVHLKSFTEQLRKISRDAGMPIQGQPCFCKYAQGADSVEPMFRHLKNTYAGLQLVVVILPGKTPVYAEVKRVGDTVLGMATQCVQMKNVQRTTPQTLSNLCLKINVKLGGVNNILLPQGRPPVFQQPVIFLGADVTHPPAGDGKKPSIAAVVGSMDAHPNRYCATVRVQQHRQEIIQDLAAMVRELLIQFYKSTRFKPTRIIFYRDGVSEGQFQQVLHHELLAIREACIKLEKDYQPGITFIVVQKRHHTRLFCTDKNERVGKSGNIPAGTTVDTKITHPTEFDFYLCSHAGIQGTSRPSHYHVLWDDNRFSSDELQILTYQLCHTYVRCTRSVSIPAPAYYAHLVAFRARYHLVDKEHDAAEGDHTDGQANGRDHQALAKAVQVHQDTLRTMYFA
Sequence of AGO2 A367P (Q9UKV8 whole entry A367P/S387D/S824A/S828D/S831D/S834A): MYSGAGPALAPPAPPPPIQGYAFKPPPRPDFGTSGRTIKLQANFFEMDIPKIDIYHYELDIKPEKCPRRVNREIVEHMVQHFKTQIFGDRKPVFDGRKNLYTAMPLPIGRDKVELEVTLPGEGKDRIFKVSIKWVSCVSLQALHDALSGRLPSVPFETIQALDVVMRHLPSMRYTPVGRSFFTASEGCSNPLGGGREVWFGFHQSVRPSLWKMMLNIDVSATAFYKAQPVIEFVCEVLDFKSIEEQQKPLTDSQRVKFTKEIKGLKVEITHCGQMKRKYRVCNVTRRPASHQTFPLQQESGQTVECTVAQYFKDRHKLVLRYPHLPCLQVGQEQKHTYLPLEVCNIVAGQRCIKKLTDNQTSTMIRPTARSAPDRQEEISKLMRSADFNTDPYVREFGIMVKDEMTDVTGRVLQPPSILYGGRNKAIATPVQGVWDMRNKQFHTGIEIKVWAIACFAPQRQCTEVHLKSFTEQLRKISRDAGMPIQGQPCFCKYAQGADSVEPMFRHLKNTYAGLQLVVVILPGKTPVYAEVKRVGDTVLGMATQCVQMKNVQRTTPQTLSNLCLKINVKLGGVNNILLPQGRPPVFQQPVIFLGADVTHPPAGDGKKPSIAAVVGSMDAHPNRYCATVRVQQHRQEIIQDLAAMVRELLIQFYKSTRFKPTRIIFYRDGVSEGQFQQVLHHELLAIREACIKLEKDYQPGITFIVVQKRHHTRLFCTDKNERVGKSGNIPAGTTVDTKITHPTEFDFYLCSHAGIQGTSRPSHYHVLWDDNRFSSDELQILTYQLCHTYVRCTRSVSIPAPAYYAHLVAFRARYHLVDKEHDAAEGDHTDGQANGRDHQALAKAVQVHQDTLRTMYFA
Sequence of AGO2 L192P (Q9UKV8 whole entry L192P/S387D/S824A/S828D/S831D/S834A): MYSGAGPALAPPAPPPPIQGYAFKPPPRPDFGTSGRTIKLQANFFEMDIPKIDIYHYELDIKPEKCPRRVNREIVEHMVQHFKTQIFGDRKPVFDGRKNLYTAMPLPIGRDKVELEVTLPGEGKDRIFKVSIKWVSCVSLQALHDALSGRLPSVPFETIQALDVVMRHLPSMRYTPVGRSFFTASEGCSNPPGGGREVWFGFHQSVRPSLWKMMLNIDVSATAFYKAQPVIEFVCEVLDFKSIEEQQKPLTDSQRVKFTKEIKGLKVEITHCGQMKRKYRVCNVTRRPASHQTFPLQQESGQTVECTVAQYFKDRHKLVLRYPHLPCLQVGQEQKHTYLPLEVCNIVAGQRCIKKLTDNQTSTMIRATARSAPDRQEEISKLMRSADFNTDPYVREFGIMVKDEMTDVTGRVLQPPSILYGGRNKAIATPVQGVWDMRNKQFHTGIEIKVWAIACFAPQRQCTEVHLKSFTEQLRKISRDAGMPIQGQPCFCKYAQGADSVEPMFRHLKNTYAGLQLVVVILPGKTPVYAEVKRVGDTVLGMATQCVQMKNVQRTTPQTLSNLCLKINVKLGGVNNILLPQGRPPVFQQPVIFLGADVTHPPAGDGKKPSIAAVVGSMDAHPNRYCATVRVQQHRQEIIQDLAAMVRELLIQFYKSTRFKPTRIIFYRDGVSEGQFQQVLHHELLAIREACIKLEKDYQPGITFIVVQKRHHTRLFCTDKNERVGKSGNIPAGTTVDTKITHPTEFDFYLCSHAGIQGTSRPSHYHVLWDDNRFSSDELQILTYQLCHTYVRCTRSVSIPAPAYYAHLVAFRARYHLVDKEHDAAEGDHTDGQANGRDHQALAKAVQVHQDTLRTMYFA
Sequence of AGO2 F182del (Q9UKV8 other isoform, or with tags, fused parts or gaps S387D;S824A;S828D;S831D;S834A;del182-182): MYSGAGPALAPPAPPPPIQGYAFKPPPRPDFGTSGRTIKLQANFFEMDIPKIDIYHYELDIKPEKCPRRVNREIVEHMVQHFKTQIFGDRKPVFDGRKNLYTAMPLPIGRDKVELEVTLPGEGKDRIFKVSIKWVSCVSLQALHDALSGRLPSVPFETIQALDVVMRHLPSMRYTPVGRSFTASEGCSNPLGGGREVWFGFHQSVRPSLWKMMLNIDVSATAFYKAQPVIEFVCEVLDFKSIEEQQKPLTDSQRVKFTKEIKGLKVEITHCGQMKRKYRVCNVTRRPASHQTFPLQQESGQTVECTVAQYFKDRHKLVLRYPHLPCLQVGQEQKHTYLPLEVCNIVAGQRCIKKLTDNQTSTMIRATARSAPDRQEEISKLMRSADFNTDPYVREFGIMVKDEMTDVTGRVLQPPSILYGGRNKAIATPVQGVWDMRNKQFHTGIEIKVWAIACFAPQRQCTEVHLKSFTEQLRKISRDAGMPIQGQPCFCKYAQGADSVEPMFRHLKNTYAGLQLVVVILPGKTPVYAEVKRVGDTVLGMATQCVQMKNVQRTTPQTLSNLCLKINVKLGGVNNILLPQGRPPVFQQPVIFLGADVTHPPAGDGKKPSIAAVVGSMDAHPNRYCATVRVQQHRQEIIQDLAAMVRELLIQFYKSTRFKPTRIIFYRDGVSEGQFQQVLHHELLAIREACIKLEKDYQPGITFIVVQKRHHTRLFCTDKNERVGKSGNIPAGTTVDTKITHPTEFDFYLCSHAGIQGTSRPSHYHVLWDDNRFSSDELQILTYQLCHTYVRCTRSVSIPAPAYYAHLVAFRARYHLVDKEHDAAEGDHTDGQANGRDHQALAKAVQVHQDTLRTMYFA

| Binder | binding signal (AGO2 L192P) | binding signal (AGO2 A367P) | binding signal (AGO2 T357M) | binding signal (AGO2 F182del) |
| --- | --- | --- | --- | --- |
| ATATTCTG (ssRNA, constant regions annealed to DNA blockers; guide miR-122 5' phosphate) RNA 1: GAGUUCUACAGUCCGACGAUCCCAACAUAUUCUGCACCUGGAAUUCUCGGGUGCCAA RNA 2: UGGAGUGUGACAAUGGUGUUUG DNA 1: GATCGTCGGACTGTAGAACTC DNA 2: TTGGCACCCGAGAATTCCA | 0.389 fold enrichment over input | 0.137 fold enrichment over input | 0.54 fold enrichment over input |  |
| ATGTTTCG (ssRNA, constant regions annealed to DNA blockers; guide miR-122 5' phosphate) RNA 1: GAGUUCUACAGUCCGACGAUCCCAACAUGUUUCGCACCUGGAAUUCUCGGGUGCCAA RNA 2: UGGAGUGUGACAAUGGUGUUUG DNA 1: GATCGTCGGACTGTAGAACTC DNA 2: TTGGCACCCGAGAATTCCA | 0.353 fold enrichment over input | 0.123 fold enrichment over input | 0.462 fold enrichment over input |  |
| ATGCCTTG (ssRNA, constant regions annealed to DNA blockers; guide miR-122 5' phosphate) RNA 1: GAGUUCUACAGUCCGACGAUCCCAACAUGCCUUGCACCUGGAAUUCUCGGGUGCCAA RNA 2: UGGAGUGUGACAAUGGUGUUUG DNA 1: GATCGTCGGACTGTAGAACTC DNA 2: TTGGCACCCGAGAATTCCA | 0.356 fold enrichment over input | 0.131 fold enrichment over input | 0.51 fold enrichment over input |  |
| GTATCTTG (ssRNA, constant regions annealed to DNA blockers; guide miR-122 5' phosphate) RNA 1: GAGUUCUACAGUCCGACGAUCCCAACGUAUCUUGCACCUGGAAUUCUCGGGUGCCAA RNA 2: UGGAGUGUGACAAUGGUGUUUG DNA 1: GATCGTCGGACTGTAGAACTC DNA 2: TTGGCACCCGAGAATTCCA | 0.32 fold enrichment over input | 0.127 fold enrichment over input | 0.448 fold enrichment over input |  |
| ATGCCCTA (ssRNA, constant regions annealed to DNA blockers; guide miR-122 5' phosphate) RNA 1: GAGUUCUACAGUCCGACGAUCCCAACAUGCCCUACACCUGGAAUUCUCGGGUGCCAA RNA 2: UGGAGUGUGACAAUGGUGUUUG DNA 1: GATCGTCGGACTGTAGAACTC DNA 2: TTGGCACCCGAGAATTCCA | 0.457 fold enrichment over input | 0.166 fold enrichment over input | 0.544 fold enrichment over input |  |
| GCATCCCG (ssRNA, constant regions annealed to DNA blockers; guide miR-122 5' phosphate) RNA 1: GAGUUCUACAGUCCGACGAUCCCAACGCAUCCCGCACCUGGAAUUCUCGGGUGCCAA RNA 2: UGGAGUGUGACAAUGGUGUUUG DNA 1: GATCGTCGGACTGTAGAACTC DNA 2: TTGGCACCCGAGAATTCCA | 0.376 fold enrichment over input | 0.143 fold enrichment over input | 0.478 fold enrichment over input |  |
| GCATCTCG (ssRNA, constant regions annealed to DNA blockers; guide miR-122 5' phosphate) RNA 1: GAGUUCUACAGUCCGACGAUCCCAACGCAUCUCGCACCUGGAAUUCUCGGGUGCCAA RNA 2: UGGAGUGUGACAAUGGUGUUUG DNA 1: GATCGTCGGACTGTAGAACTC DNA 2: TTGGCACCCGAGAATTCCA | 0.321 fold enrichment over input | 0.121 fold enrichment over input | 0.4 fold enrichment over input |  |
| GTACTCTA (ssRNA, constant regions annealed to DNA blockers; guide miR-122 5' phosphate) RNA 1: GAGUUCUACAGUCCGACGAUCCCAACGUACUCUACACCUGGAAUUCUCGGGUGCCAA RNA 2: UGGAGUGUGACAAUGGUGUUUG DNA 1: GATCGTCGGACTGTAGAACTC DNA 2: TTGGCACCCGAGAATTCCA | 0.425 fold enrichment over input | 0.181 fold enrichment over input | 0.539 fold enrichment over input |  |
| GTACCTTG (ssRNA, constant regions annealed to DNA blockers; guide miR-122 5' phosphate) RNA 1: GAGUUCUACAGUCCGACGAUCCCAACGUACCUUGCACCUGGAAUUCUCGGGUGCCAA RNA 2: UGGAGUGUGACAAUGGUGUUUG DNA 1: GATCGTCGGACTGTAGAACTC DNA 2: TTGGCACCCGAGAATTCCA | 0.347 fold enrichment over input | 0.128 fold enrichment over input | 0.482 fold enrichment over input |  |
| ACGTTTTG (ssRNA, constant regions annealed to DNA blockers; guide miR-122 5' phosphate) RNA 1: GAGUUCUACAGUCCGACGAUCCCAACACGUUUUGCACCUGGAAUUCUCGGGUGCCAA RNA 2: UGGAGUGUGACAAUGGUGUUUG DNA 1: GATCGTCGGACTGTAGAACTC DNA 2: TTGGCACCCGAGAATTCCA | 0.342 fold enrichment over input | 0.136 fold enrichment over input | 0.495 fold enrichment over input |  |
| ACGCCTCG (ssRNA, constant regions annealed to DNA blockers; guide miR-122 5' phosphate) RNA 1: GAGUUCUACAGUCCGACGAUCCCAACACGCCUCGCACCUGGAAUUCUCGGGUGCCAA RNA 2: UGGAGUGUGACAAUGGUGUUUG DNA 1: GATCGTCGGACTGTAGAACTC DNA 2: TTGGCACCCGAGAATTCCA | 0.351 fold enrichment over input | 0.15 fold enrichment over input | 0.48 fold enrichment over input |  |
| ATACTCTA (ssRNA, constant regions annealed to DNA blockers; guide miR-122 5' phosphate) RNA 1: GAGUUCUACAGUCCGACGAUCCCAACAUACUCUACACCUGGAAUUCUCGGGUGCCAA RNA 2: UGGAGUGUGACAAUGGUGUUUG DNA 1: GATCGTCGGACTGTAGAACTC DNA 2: TTGGCACCCGAGAATTCCA | 0.437 fold enrichment over input | 0.187 fold enrichment over input | 0.545 fold enrichment over input | 0.128 fold enrichment over input |
| GTGTCTTG (ssRNA, constant regions annealed to DNA blockers; guide miR-122 5' phosphate) RNA 1: GAGUUCUACAGUCCGACGAUCCCAACGUGUCUUGCACCUGGAAUUCUCGGGUGCCAA RNA 2: UGGAGUGUGACAAUGGUGUUUG DNA 1: GATCGTCGGACTGTAGAACTC DNA 2: TTGGCACCCGAGAATTCCA | 0.335 fold enrichment over input | 0.131 fold enrichment over input | 0.447 fold enrichment over input |  |
| GCATTTTG (ssRNA, constant regions annealed to DNA blockers; guide miR-122 5' phosphate) RNA 1: GAGUUCUACAGUCCGACGAUCCCAACGCAUUUUGCACCUGGAAUUCUCGGGUGCCAA RNA 2: UGGAGUGUGACAAUGGUGUUUG DNA 1: GATCGTCGGACTGTAGAACTC DNA 2: TTGGCACCCGAGAATTCCA | 0.36 fold enrichment over input | 0.127 fold enrichment over input | 0.449 fold enrichment over input |  |
| ATACCCTG (ssRNA, constant regions annealed to DNA blockers; guide miR-122 5' phosphate) RNA 1: GAGUUCUACAGUCCGACGAUCCCAACAUACCCUGCACCUGGAAUUCUCGGGUGCCAA RNA 2: UGGAGUGUGACAAUGGUGUUUG DNA 1: GATCGTCGGACTGTAGAACTC DNA 2: TTGGCACCCGAGAATTCCA | 0.364 fold enrichment over input | 0.126 fold enrichment over input | 0.522 fold enrichment over input |  |
| GTGTTTTG (ssRNA, constant regions annealed to DNA blockers; guide miR-122 5' phosphate) RNA 1: GAGUUCUACAGUCCGACGAUCCCAACGUGUUUUGCACCUGGAAUUCUCGGGUGCCAA RNA 2: UGGAGUGUGACAAUGGUGUUUG DNA 1: GATCGTCGGACTGTAGAACTC DNA 2: TTGGCACCCGAGAATTCCA | 0.344 fold enrichment over input | 0.129 fold enrichment over input | 0.483 fold enrichment over input |  |
| ATACTTTG (ssRNA, constant regions annealed to DNA blockers; guide miR-122 5' phosphate) RNA 1: GAGUUCUACAGUCCGACGAUCCCAACAUACUUUGCACCUGGAAUUCUCGGGUGCCAA RNA 2: UGGAGUGUGACAAUGGUGUUUG DNA 1: GATCGTCGGACTGTAGAACTC DNA 2: TTGGCACCCGAGAATTCCA | 0.38 fold enrichment over input | 0.138 fold enrichment over input | 0.553 fold enrichment over input |  |
| GCGCTTTG (ssRNA, constant regions annealed to DNA blockers; guide miR-122 5' phosphate) RNA 1: GAGUUCUACAGUCCGACGAUCCCAACGCGCUUUGCACCUGGAAUUCUCGGGUGCCAA RNA 2: UGGAGUGUGACAAUGGUGUUUG DNA 1: GATCGTCGGACTGTAGAACTC DNA 2: TTGGCACCCGAGAATTCCA | 0.333 fold enrichment over input | 0.137 fold enrichment over input | 0.462 fold enrichment over input |  |
| ATGTCCTG (ssRNA, constant regions annealed to DNA blockers; guide miR-122 5' phosphate) RNA 1: GAGUUCUACAGUCCGACGAUCCCAACAUGUCCUGCACCUGGAAUUCUCGGGUGCCAA RNA 2: UGGAGUGUGACAAUGGUGUUUG DNA 1: GATCGTCGGACTGTAGAACTC DNA 2: TTGGCACCCGAGAATTCCA | 0.343 fold enrichment over input | 0.122 fold enrichment over input | 0.425 fold enrichment over input |  |
| ACGTTCTG (ssRNA, constant regions annealed to DNA blockers; guide miR-122 5' phosphate) RNA 1: GAGUUCUACAGUCCGACGAUCCCAACACGUUCUGCACCUGGAAUUCUCGGGUGCCAA RNA 2: UGGAGUGUGACAAUGGUGUUUG DNA 1: GATCGTCGGACTGTAGAACTC DNA 2: TTGGCACCCGAGAATTCCA | 0.334 fold enrichment over input | 0.128 fold enrichment over input | 0.445 fold enrichment over input |  |
| GTGTCTCG (ssRNA, constant regions annealed to DNA blockers; guide miR-122 5' phosphate) RNA 1: GAGUUCUACAGUCCGACGAUCCCAACGUGUCUCGCACCUGGAAUUCUCGGGUGCCAA RNA 2: UGGAGUGUGACAAUGGUGUUUG DNA 1: GATCGTCGGACTGTAGAACTC DNA 2: TTGGCACCCGAGAATTCCA | 0.345 fold enrichment over input | 0.125 fold enrichment over input | 0.468 fold enrichment over input |  |
| ATGTTCCG (ssRNA, constant regions annealed to DNA blockers; guide miR-122 5' phosphate) RNA 1: GAGUUCUACAGUCCGACGAUCCCAACAUGUUCCGCACCUGGAAUUCUCGGGUGCCAA RNA 2: UGGAGUGUGACAAUGGUGUUUG DNA 1: GATCGTCGGACTGTAGAACTC DNA 2: TTGGCACCCGAGAATTCCA | 0.352 fold enrichment over input | 0.121 fold enrichment over input | 0.475 fold enrichment over input |  |
| ATATTCCG (ssRNA, constant regions annealed to DNA blockers; guide miR-122 5' phosphate) RNA 1: GAGUUCUACAGUCCGACGAUCCCAACAUAUUCCGCACCUGGAAUUCUCGGGUGCCAA RNA 2: UGGAGUGUGACAAUGGUGUUUG DNA 1: GATCGTCGGACTGTAGAACTC DNA 2: TTGGCACCCGAGAATTCCA | 0.389 fold enrichment over input | 0.136 fold enrichment over input | 0.541 fold enrichment over input |  |
